Results from PubChem BioAssay (Tox21).
Records with an inconclusive call do not appear. The source made the active and inactive calls. The call rests on the fitted dose curve; in most records, active means well fitted cell-killing curve with a large enough effect in the repeat runs; inconclusive means weak or mixed curves, or effect the other way; inactive means flat fitted curve, though single readings scatter.

Assay: qHTS RealTime-Glo MT Cell Viability Assay in HEK293 cells - 40 hour (AID 1224874); further: nearly all actives have a fitted effect of over 50% in size
Settings: RealTime-Glo luminescence; max response: active compounds read low
Description: U.S. Tox21 Program National Center for Advancing Translational Sciences [NCATS] NIH Chemical Genomics Center [NCGC] U.S. Environmental Protection Agency [EPA] National Institutes of Environmental Health Sciences [NIEHS] National Toxicology Program [NTP] U.S. Food and Drug Administration [FDA] Tox21 Assay Overview: Measure of cell viability is critical in the cell-base assay. Analysis of cell viability is necessary for the characterization of cell responses to cytotoxic drugs and environmental stress. A RealTime-Glo MT Cell Viability Assay to monitor cell viability in real time of continues cell culture during 40 hours of compound treatment was used to screen Tox21 10K library compounds in Hek293 cells. The RealTime-Glo MT Cell Viability Assay is a nonlytic, homogeneous, bioluminescent method to measure cell viability in real time using a simple, plate-based method. The assay involves adding NanoLuc luciferase and a cell-permeant prosubstrate to cells in culture. Viable cells reduce the proprietary prosubstrate to generate a substrate for NanoLuc luciferase. This substrate diffuses from cells into the surrounding culture medium, where it is rapidly used by the NanoLuc Enzyme to produce a luminescent signal. The signal correlates with the number of viable cells, making the assay well suited for cytotoxicity studies.
Tox21 Assay Protocol Summary: The mixture of Hek293 cell suspension and reagents were dispensed at 600cells/6 ul/well in 1536-well tissue culture treated black solid bottom plates using a Multidrop dispenser. After the assay plates were incubated at a 37 C/5% CO2 incubator for 5 hours, 23 nL of compounds dissolved in DMSO, positive and negative controls was transferred to the assay plate by a pintool work station. The plates were incubated at 37 C for 40 hours. The luminescence intensity were measured at 0h, 8h, 16h, 24h, 32h and 40h time points using ViewLux plate reader during compound treatment.
On the % scale 0 is the no-effect control and ±100 the full control effect; potency means the concentration at half of the fitted maximal effect.

For `C=CC(=O)N1CCOCC1`, which max response is on record?
The max response was -1.69% (inactive).

Which max response does the source give for `CCC(=O)c1cccc(Cl)c1` here?
The max response was 3.96% (inactive).

Which max response does the source give for `C=C(C)C(=O)NCCC[N+](C)(C)C` here?
Its max response is 0.623% (inactive).

For `CC(=O)CCc1ccc(O)cc1`, which max response is on record?
Its max response is -1.37% (inactive).

For `CCCCc1ccc2cccc(S(=O)(=O)O)c2c1`, which max response is on record?
The max response was 3.37% (inactive).

Which max response does the source give for `CC(C)c1cccc(O)c1` here?
Its max response is 1.56% (inactive).

With `Nc1[nH]c(=O)ncc1F` as the compound, how does the max response read?
The max response was 0.113% (inactive).

For `CCCc1ccc(N)cc1`, which max response is on record?
The max response was -1.79% (inactive).

For `CC(C)COC(=O)c1ccccc1O`, which max response is on record?
The max response was 7.83% (inactive).

With `CCCCCCCCCCCCI` as the compound, how does the max response read?
The max response was -9.8% (inactive).

Which max response does the source give for `CN(C)CCOC(c1ccc(Cl)cc1)c1ccccn1` (stereo not given) here?
The max response was 6.99% (inactive).

Which max response does the source give for `O=C(O)/C=C/c1ccc(/C=C/C(=O)O)cc1` here?
The max response was 3.8% (inactive).

Which max response does the source give for `CCN1CCCC(OC(=O)C(c2ccccc2)c2ccccc2)C1` (stereo not given) here?
Its max response is 14.8% (inactive).

Which max response does the source give for `COC(=O)c1ccc(C(=O)OC)c(C(=O)OC)c1` here?
The max response was 1.35% (inactive).

Which max response does the source give for `CC1CCN(CCCC(=O)c2ccc(F)cc2)CC1` here?
The max response was -2.98% (inactive).

With `CC(=O)NC(Cc1ccccc1)C(=O)O` (stereo not given) as the compound, how does the max response read?
The max response was 5.56% (inactive).

With `O=C(O)c1ccccc1S` as the compound, how does the max response read?
The max response was -0.793% (inactive).

For `CC(=O)N[C@@H](CCC(N)=O)C(=O)O`, which max response is on record?
The max response was -1.52% (inactive).

For `CC(C)N1C(=O)c2ccccc2C1=O`, which max response is on record?
Its max response is 4.79% (inactive).

With `N#CCc1ccccc1[N+](=O)[O-]` as the compound, how does the max response read?
Its max response is 9.34% (inactive).

With `Cc1cc(C)cc(OCC2CNC(=O)O2)c1` (stereo not given) as the compound, how does the max response read?
The max response was 2.49% (inactive).

With `CCCC(C)CO` (stereo not given) as the compound, how does the max response read?
The max response was 8.5% (inactive).

For `OCc1ccccn1`, which max response is on record?
Its max response is 11.2% (inactive).

With `NCCN1CCNC1=O` as the compound, how does the max response read?
Its max response is 0.993% (inactive).

For `CC(=O)O[C@H](CC(=O)[O-])C[N+](C)(C)C`, which max response is on record?
Its max response is 4.27% (inactive).

Which max response does the source give for `C=C(C)C(=O)NCCCN(C)C` here?
Its max response is 9.44% (inactive).

With `C#CC(C)(O)CC(C)C` (stereo not given) as the compound, how does the max response read?
The max response was 22.3% (inactive).

Which max response does the source give for `CCC(=O)Nc1cccc(N)c1` here?
The max response was 0.318% (inactive).

Which max response does the source give for `CC(C)(O)C(=O)c1ccc(OCCO)cc1` here?
Its max response is 6.03% (inactive).

Which max response does the source give for `CC(C)CCCC(C)CCCC(C)CCCCC(C)CCCC(C)CCCC(C)C` (stereo not given) here?
The max response was 3.24% (inactive).

For `Cc1ccccc1C(=O)O`, which max response is on record?
The max response was -0.805% (inactive).

With `Cc1nc(-c2ccc(OCC(C)C)c(C#N)c2)sc1C(=O)O` as the compound, how does the max response read?
Its max response is -0.381% (inactive).

With `FC(F)(F)C(F)(F)C(F)(F)C(F)(F)C(F)(F)C(F)(F)C(F)(F)C(F)(F)C(F)(F)C(F)(F)F` as the compound, how does the max response read?
The max response was -1.44% (inactive).

Which max response does the source give for `CCn1cc(C(=O)O)c(=O)c2cc(F)c(N3CCN(C)CC3)cc21` here?
The max response was -1.49% (inactive).

With `CCCCCCC(CCCCCCCCCCC(=O)OCC(COC(C)=O)OC(C)=O)OC(C)=O` (stereo not given) as the compound, how does the max response read?
Its max response is 14.5% (inactive).

Which max response does the source give for `COc1cccc(OC)c1` here?
Its max response is 0.816% (inactive).

For `C/C=C1\C(=O)C[C@H]2[C@@H]3CCC4=CC(=O)CC[C@]4(C)[C@H]3CC[C@]12C`, which Potency is on record?
The Potency was 21.4 µM (active).

With `Nc1nc2c(ncn2CCC(CO)CO)c(=O)[nH]1` as the compound, how does the max response read?
Its max response is 0.17% (inactive).

With `COC(=O)CCCC(=O)O` as the compound, how does the max response read?
Its max response is 10.9% (inactive).

For `O=C(O)c1cccc(C(=O)O)n1`, which max response is on record?
Its max response is -0.906% (inactive).
